Activity calls are given as the source filed them. Rule for the calls: active = hit-call score of the fitted dose curve at least 0.9, where 1 is the maximum; inactive = score below 0.9.
Assay: ATG_M_06_CIS: Attagene CIS-FACTORIAL HepG2 Assay for M06 Transcription Factor (Internal Marker) (AID 2282950)
Conditions: HepG2 Attagene CIS-FACTORIAL M06 internal marker reporter; actives raise or lower the signal
Method: ATG_CIS is a cell-based, multiplexed-readout assay that uses HepG2, a human liver cell line, with measurements taken at 24 hours after chemical dosing in a 24-well plate.ATG_M_06_CIS is one of 52 assay component(s) measured or calculated from the ATG_CIS assay. It is designed to make measurements of mRNA induction, a form of inducible reporter, as detected with fluorescence intensity signals by Reverse transcription polymerase chain reaction (RT-PCR) and Capillary electrophoresis technology.Data from the assay component ATG_M_06_CIS was analyzed into 1 assay endpoint. This assay endpoint, ATG_M_06_CIS, was analyzed with bidirectional fitting relative to DMSO as the negative control and baseline of activity. Using a type of inducible reporter, measures of mRNA for gain or loss-of-signal activity can be used to understand the background control at the transcription factor-level as they relate to the gene . Furthermore, this assay endpoint can be referred to as a secondary readout, because this assay has produced multiple assay endpoints where this one serves a background control function. To generalize the intended target to other relatable targets, this assay endpoint is annotated to the background measurement intended target family, where the subfamily is internal marker.
Human liver HepG2 cells are transiently transfected with multiple reporter transcription units (MRTUs) in 6-well plates using FuGene 6 reagent (Roche; 3 ml FuGene/1 mg DNA). The MRTU constructs are regulated by a cis-regulating element (promoter). […] A major difference between the CIS and TRANS system is that in CIS activities of endogenous TFs are measured, whereas the TRANS assay evaluates changes in activities of exogenous, chimeric NR-Gal4 proteins. […] At the end of 24 hour incubation, total RNA was isolated using TriZol reagent (Invitrogen). The isolated RNA is then reverse-transcribed using oligo(dT) primer and Mo-MLV reverse transcriptase (Invitrogen) with DNAse I (Ambion) treatment for 30 min. The one-tenth of the produced cDNA was amplified by PCR using Taq DNA polymerase (Invitrogen) and two reporter sequence-specific primers. The PCR products were fluorescently labeled by primer extension with 6-arboxyfluorescein (6-FAM) 5'-labeled reporter sequence-specific primer (2 min at 95 C, 20 s at 68 C and 10 min at 72 C) and these products were digested with 5U of HpaI (New England Biolabs) for 2h at 37 C. The fragments were purified using Qiaquick PCR columns (Qiagen), analyzed on an ABI 3130xL genetic analyzer (Applied Biosystems) with peak positions identified by using a set of X-rhodamine (ROX)-labeled MapMarker1000 molecular weight standards (BioVentures). The raw capillary electrophoresis data was processed using Attagraph software (Attagene).

outcome, inactive:
CCCCCCCCN1CCCC1=O
C=CCOC(=O)CCCCCC
CCN(CCC#N)c1ccc(N=Nc2ccc([N+](=O)[O-])cc2)cc1
Brc1ccc(Br)c(Br)c1
CCCC(C)C(O)CC (stereo not given)
O=C(c1ccccc1)C(O)c1ccccc1 (stereo not given)
CC/C=C\CCOC(=O)CC
C=C(C)C(=O)OCCOCCOCCOCCOC(=O)C(=C)C
COC(C)(C)CC(C)=O
CCCCCCCCCCCCS(=O)(=O)Cl
CCCC(=O)OC(C)(C)Cc1ccccc1
O=[N+]([O-])c1ccc(O)cc1C(F)(F)F
CC(C)=CCCC(C)CCOC=O (stereo not given)
C=Cc1ccc(C(C)(C)C)cc1
Cc1cc(S(=O)(=O)O)ccc1N=Nc1c(O)ccc2ccccc12
CCOC(=O)CCc1ccccc1
Cc1ncc([N+](=O)[O-])n1CCO
C/C=C(\C)C(=O)OCCc1ccccc1
CCOc1ccc(NC(=O)CC(C)=O)cc1
CCCC(=O)c1ccccc1
CC(C)(C)OC(=O)c1ccc(O)cc1
CN(C)C(=O)Nc1ccc(Oc2ccc(Cl)cc2)cc1
C#CC(C)N(C)C(=O)Nc1ccc(Cl)cc1 (stereo not given)
CCCCCc1ccco1
C#CC(C)(O)CC(C)C (stereo not given)
Cc1ccc(-c2ccccc2)cc1
OCc1cccc(Oc2ccccc2)c1
CCCCCC(=O)CC
CC1(C)CCC[C@]2(C)[C@H]3CCO[C@]3(C)CC[C@@H]12
COC(=O)c1ccc(C)cc1C1=NC(C)(C(C)C)C(=O)N1 (stereo not given) (tested in a mixture with another compound)
CC(O)C1CCCCC1 (stereo not given)
CC(C)CCCCCCc1ccc(OCCOCCO)cc1
CN(C)CCOC(C)(c1ccccc1)c1ccccn1 (stereo not given)
C=C1C[C@]23C[C@@]1(O)CC[C@H]2[C@@]12C=C[C@H](O)[C@@](C)(C(=O)O1)[C@H]2[C@@H]3C(=O)O
O=c1c(O)c(-c2ccc(O)cc2)oc2cc(O)cc(O)c12
C1CCOC1
O=C1c2ccccc2C(=O)c2c(O)ccc(O)c21
Cc1ccc(S(N)(=O)=O)cc1
CCCCN(CCCC)C(=O)N(CCCC)CCCC
C=C(C)[C@@H]1CC=C(C)C(=O)C1

From PubChem BioAssay (EPA / NIEHS)
